In PubChem BioAssay (NCI):
Compounds without any hit were thinned out: in the full panel of roughly 79,000, 15% have a hit. Activity calls are given as the source filed them. Rule as the data show it: active = growth inhibition above about 70%; inactive = the rest.

Columns and labels:
[1] = NCI Yeast Anticancer Drug Screen. Data for the rad52 strain (AID 147);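 also: 0% = growth of vehicle-treated control cultures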; settings: S. cerevisiae rad52 mutant growth inhibition, hits give high values
Outline: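 DNA repair-defective yeast; compound exposure; growth scored against vehicle controls.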

[2] = NCI Yeast Anticancer Drug Screen. Data for the wt1 strain (AID 149);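 also: 0% = growth of vehicle-treated wt1 cultures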; settings: S. cerevisiae wt1 strain (SPY 50644) growth inhibition, hits give high values
Outline: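 Yeast wt1 strain exposed to compounds; growth inhibition measured relative to vehicle-treated controls.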

[3] = NCI Yeast Anticancer Drug Screen. Data for the rad50EPP+ strain (AID 151);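 also: 0% = growth of vehicle-treated control cultures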; settings: S. cerevisiae rad50 mutant strain, hits give high values
Outline: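 rad50EPP+ yeast treated with test compounds. Readout: growth vs vehicle control.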

[4] = NCI Yeast Anticancer Drug Screen. Data for the rad50 strain (AID 155);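 also: 0% = growth of vehicle-only cultures of the same strain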; settings: S. cerevisiae rad50 strain growth inhibition, hits give high values
Outline: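 Yeast carrying a defined DNA repair defect were exposed to test compounds, and growth was compared with vehicle-treated controls to give percent inhibition.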

[5] = NCI Yeast Anticancer Drug Screen. Data for the mec2-1 strain (AID 157); settings: S. cerevisiae mec2-1 strain, hits give high values
Outline: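 Growth inhibition is read against vehicle-treated controls after compound exposure of the mec2-1 yeast strain, which is defective in DNA damage repair or cell cycle control.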

[6] = NCI Yeast Anticancer Drug Screen. Data for the rad14 strain (AID 159);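 also: 0% = growth of vehicle-treated control cultures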; settings: S. cerevisiae rad14 strain growth inhibition, hits give high values
Outline: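 Yeast cells carrying a defined DNA-repair defect were exposed to compounds, and growth inhibition was calculated relative to vehicle-treated control cultures.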

[7] = NCI Yeast Anticancer Drug Screen. Data for the sgs1 mgt1 strain (AID 161);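 also: 0% = growth of cultures given vehicle only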; settings: S. cerevisiae sgs1 mgt1 strain, hits give high values
Outline: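 Percent growth inhibition was derived by comparing compound-exposed mutant yeast with vehicle-exposed cultures. The strain carries alterations in DNA damage repair.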

[8] = NCI Yeast Anticancer Drug Screen. Data for the CLN2oe strain (AID 163);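 also: 0% = growth of vehicle-only control cultures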; settings: S. cerevisiae CLN2oe strain, hits give high values
Outline: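 Compound-treated yeast; growth vs vehicle ctrl = % inhibition. Genetically altered strain (cell-cycle control).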

[9] = NCI Yeast Anticancer Drug Screen. Data for the cln2 rad14 strain (AID 165);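 also: 0% = growth equal to vehicle treated cultures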; settings: S. cerevisiae cln2 rad14 strain, hits give high values
Outline: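 Growth inhibition, relative to vehicle-treated controls, is the read-out. The test organism is a yeast strain with defined genetic alterations, cln2 rad14.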

[10] = NCI Yeast Anticancer Drug Screen. Data for the bub3 strain (AID 167); settings: S. cerevisiae bub3 mutant strain, hits give high values
Outline: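 Compounds were applied to a genetically altered yeast strain carrying a cell-cycle control defect. Growth inhibition was scored against vehicle-treated controls.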

[11] = NCI Yeast Anticancer Drug Screen. Data for the wt2 strain (AID 169);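 also: 0% = growth of vehicle-treated yeast cultures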; settings: S. cerevisiae wt2 strain growth inhibition, hits give high values
Outline: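 Compound exposure of yeast; growth compared with vehicle controls; inhibition reported.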

[12] = NCI Yeast Anticancer Drug Screen. Data for the mlh1 strain (AID 171);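 also: 0% = growth of vehicle-treated control cultures of the same strain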; settings: S. cerevisiae mlh1 strain growth inhibition, hits give high values
Outline: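 Compounds are applied to a genetically altered yeast strain, and its growth is compared with that of vehicle-treated cultures to give percent inhibition.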

[13] = NCI Yeast Anticancer Drug Screen. Data for the sgs1 strain (AID 173);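 also: 0% = growth of vehicle-only control cultures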; settings: S. cerevisiae sgs1 mutant, hits give high values
Outline: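 Compounds applied to genetically altered yeast; growth compared with vehicle-treated cultures to give % inhibition.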

[14] = NCI Yeast Anticancer Drug Screen. Data for the mlh1 rad18 strain (AID 175); settings: S. cerevisiae mlh1 rad18 strain growth inhibition, hits give high values
Outline: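 Cells of a genetically altered yeast strain, deficient in DNA damage repair, were treated with compound. Their growth was then compared with that of vehicle-treated cultures to give inhibition.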

[15] = NCI Yeast Anticancer Drug Screen. Data for the rad18 strain (AID 177); settings: S. cerevisiae rad18 mutant growth inhibition, hits give high values
Outline: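 Compounds are applied to a repair-deficient yeast strain, and growth is compared with that of vehicle-treated cultures to give percent inhibition.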

[16] = NCI Yeast Anticancer Drug Screen. Data for the mgt1 strain (AID 153); settings: S. cerevisiae mgt1 mutant growth inhibition, hits give high values
Outline: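 Growth inhibition relative to vehicle controls was scored for the mgt1 yeast strain after compound exposure.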

[17] = at 5.0 µM (retest, dose inferred, filed as 0.5)
[18] = at 50.0 µM (retest, dose inferred, filed as 5.0)

Measured: growth inhibition

CCC/C(Cl)=N\OC(=O)Nc1ccc(Br)cc1
inactive: [1]; at 1.2 µM 58% | [1]; at 3.7 µM 69% | [2]; at 1.2 µM 13% | [2]; at 3.7 µM 14% | [2]; at 11.0 µM 58% | [3]; at 1.2 µM 26% | [3]; at 3.7 µM 31% | [3]; at 11.0 µM 56% | [4]; at 1.2 µM 32% | [4]; at 3.7 µM 40% | [4]; [17] 9% | [5]; at 1.2 µM 16% | [5]; at 3.7 µM 27% | [5]; [17] -16% | [6]; at 1.2 µM 32% | [6]; at 3.7 µM 33% | [7]; [17] 9% | [8]; at 1.2 µM 10% | [8]; at 3.7 µM 15% | [9]; [17] -22% | [10]; at 1.2 µM 1% | [10]; at 3.7 µM 17% | [10]; [17] -48% | [10]; at 11.0 µM 63% | [11]; at 1.2 µM 25% | [11]; at 3.7 µM 33% | [12]; at 1.2 µM 14% | [12]; at 3.7 µM 19% | [13]; at 1.2 µM 65% | [13]; at 3.7 µM 62% | [14]; [17] 61%
active: [1]; at 11.0 µM 94% | [1]; at 33.0 µM 98% | [1]; at 100.0 µM 98% | [2]; at 33.0 µM 97% | [2]; at 100.0 µM 98% | [3]; at 33.0 µM 77% | [3]; at 100.0 µM 81% | [4]; at 11.0 µM 86% | [4]; at 33.0 µM 97% | [4]; [18] 99% | [4]; at 50.0 µM 88.2% | [4]; at 100.0 µM 98% | [5]; at 11.0 µM 77% | [5]; at 33.0 µM 98% | [5]; [18] 99% | [5]; at 50.0 µM 92% | [5]; at 100.0 µM 99% | [6]; at 11.0 µM 90% | [6]; at 33.0 µM 98% | [6]; at 100.0 µM 99% | [7]; [18] 99% | [7]; at 50.0 µM 84% | [8]; at 11.0 µM 84% | [8]; at 33.0 µM 98% | [8]; at 100.0 µM 99% | [9]; [18] 99% | [9]; at 50.0 µM 89.8% | [10]; at 33.0 µM 94% | [10]; [18] 99% | [10]; at 50.0 µM 87.6% | [10]; at 100.0 µM 96% | [11]; at 11.0 µM 90% | [11]; at 33.0 µM 98% | [11]; at 100.0 µM 99% | [12]; at 11.0 µM 76% | [12]; at 33.0 µM 97% | [12]; at 100.0 µM 98% | [13]; at 11.0 µM 94% | [13]; at 33.0 µM 98% | [13]; at 100.0 µM 98% | [14]; [18] 99% | [14]; at 50.0 µM 83.8% | [15]; at 1.2 µM 71% | [15]; at 3.7 µM 77% | [15]; at 11.0 µM 93% | [15]; at 33.0 µM 97% | [15]; at 100.0 µM 98%

c1ccc2c(c1)c1ncccc1c1nccnc21
inactive: [1]; at 1.2 µM 2% | [1]; at 3.7 µM 8% | [1]; at 11.0 µM 26% | [1]; at 33.0 µM 48% | [2]; at 1.2 µM -2% | [2]; at 3.7 µM 4% | [2]; at 11.0 µM 11% | [2]; at 33.0 µM 12% | [2]; at 100.0 µM 19% | [3]; at 1.2 µM 15% | [3]; at 3.7 µM 33% | [3]; at 11.0 µM 43% | [3]; at 33.0 µM 69% | [3]; at 100.0 µM 63% | [4]; at 1.2 µM -4% | [4]; at 3.7 µM 9% | [4]; [17] -46% | [4]; at 11.0 µM 34% | [4]; at 33.0 µM 55% | [4]; [18] 53% | [5]; at 1.2 µM 1% | [5]; at 3.7 µM 0% | [5]; [17] -47% | [5]; at 11.0 µM 0% | [5]; at 33.0 µM 2% | [5]; [18] -53% | [5]; at 50.0 µM 14.7% | [5]; at 100.0 µM 4% | [6]; at 1.2 µM 3% | [6]; at 3.7 µM 3% | [6]; at 11.0 µM 23% | [6]; at 33.0 µM 16% | [6]; at 100.0 µM 11% | [7]; [17] -60% | [7]; [18] -53% | [7]; at 50.0 µM 0% | [8]; at 1.2 µM 0% | [8]; at 3.7 µM -5% | [8]; at 11.0 µM -10% | [8]; at 33.0 µM -8% | [8]; at 100.0 µM -7% | [9]; [17] -60% | [9]; [18] -59% | [9]; at 50.0 µM -40.5% | [10]; at 1.2 µM 4% | [10]; at 3.7 µM -2% | [10]; [17] -58% | [10]; at 11.0 µM -1% | [10]; at 33.0 µM -5% | [10]; [18] -60% | [10]; at 50.0 µM -0.35% | [10]; at 100.0 µM -7% | [11]; at 1.2 µM 9% | [11]; at 3.7 µM 14% | [11]; at 11.0 µM 16% | [11]; at 33.0 µM 19% | [11]; at 100.0 µM 22% | [12]; at 1.2 µM -10% | [12]; at 3.7 µM -4% | [12]; at 11.0 µM -2% | [12]; at 33.0 µM 2% | [12]; at 100.0 µM 17% | [13]; at 1.2 µM -12% | [13]; at 3.7 µM -14% | [13]; at 11.0 µM -2% | [13]; at 33.0 µM 3% | [13]; at 100.0 µM 21% | [14]; [17] -97% | [14]; [18] -73% | [14]; at 50.0 µM 33.9% | [15]; at 1.2 µM -10% | [15]; at 3.7 µM -1% | [15]; at 11.0 µM -2% | [15]; at 33.0 µM -1% | [15]; at 100.0 µM 13%
active: [1]; at 100.0 µM 72% | [4]; at 50.0 µM 76.8% | [4]; at 100.0 µM 71%

CN(CCc1ccccn1)c1ccc2c(c1)Cc1ccccc1-2
active: [3]; at 11.0 µM 91% | [3]; at 33.0 µM 89% | [3]; at 100.0 µM 88% | [4]; at 50.0 µM 90.2% | [7]; [18] 82% | [7]; at 50.0 µM 83.3%
inactive: [1]; at 1.2 µM 1% | [1]; at 3.7 µM 11% | [1]; at 11.0 µM 54% | [1]; at 33.0 µM 45% | [1]; at 100.0 µM 53% | [2]; at 1.2 µM 1% | [2]; at 3.7 µM 7% | [2]; at 11.0 µM 6% | [2]; at 33.0 µM 5% | [2]; at 100.0 µM 2% | [3]; at 1.2 µM 29% | [3]; at 3.7 µM 68% | [16]; at 1.2 µM -3% | [16]; at 3.7 µM -4% | [16]; at 11.0 µM 1% | [16]; at 33.0 µM 3% | [16]; at 100.0 µM 19% | [4]; at 1.2 µM 4% | [4]; at 3.7 µM 26% | [4]; [17] 20% | [4]; at 11.0 µM 69% | [4]; at 33.0 µM 68% | [4]; [18] 57% | [4]; at 100.0 µM 67% | [5]; at 1.2 µM -1% | [5]; at 3.7 µM 8% | [5]; [17] 5% | [5]; at 11.0 µM 26% | [5]; at 33.0 µM 20% | [5]; [18] 1% | [5]; at 50.0 µM 4.05% | [5]; at 100.0 µM 20% | [7]; [17] 9% | [8]; at 1.2 µM -5% | [8]; at 3.7 µM -16% | [8]; at 11.0 µM -11% | [8]; at 33.0 µM -16% | [8]; at 100.0 µM -5% | [10]; at 1.2 µM 0% | [10]; at 3.7 µM -4% | [10]; [17] -12% | [10]; at 11.0 µM 13% | [10]; at 33.0 µM 21% | [10]; [18] 30% | [10]; at 50.0 µM 18.4% | [10]; at 100.0 µM 20% | [11]; at 1.2 µM -1% | [11]; at 3.7 µM -2% | [11]; at 11.0 µM 5% | [11]; at 33.0 µM 4% | [11]; at 100.0 µM 26% | [12]; at 1.2 µM 0% | [12]; at 3.7 µM 3% | [12]; at 11.0 µM 17%
